Laboratory results published in PubChem BioAssay (NCATS).
Results filed as inconclusive are left out. Unless noted, calls come from the whole dose curve.

Experiments:
[1] = Cell Viability - BJ (AID 421); conditions: BJ fibroblast viability, qHTS;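 note: cells exposed to compound for 40 hours at 37 °C before readout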
Method in brief: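 Cytotoxicity as drop in intracellular ATP (CellTiter-Glo, 20 min RT) after 40 hr compound exposure of BJ fibroblasts at 37 °C. Titrations scaled between DMSO and 100 uM tamoxifen, Hill-fitted for AC50.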

[2] = Cell Viability - Jurkat (AID 426;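 active = dose-dependent loss of cell ATP signal giving a full or clear fitted curve, ranked by lower potency value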;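 note: cells exposed to compound for 40 hours at 37 °C before ATP read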); conditions: qHTS
Method in brief: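 Cytotoxicity taken as drop in cellular ATP (CellTiter-Glo luminescence, 20 min room temperature) after 40 hr, 37C treatment of 5000 Jurkat Clone E6-1 cells per well; concentration-response fitted with Hill equation for AC50.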

[3] = Cell Viability - MRC5 (AID 434); conditions: MRC5 lung fibroblast viability, qHTS;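 note: cells exposed to compound for 40 hours at 37 °C; potency reflects cytotoxicity seen as loss of intracellular ATP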
Method in brief: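 ATP luminescence read-out (CellTiter-Glo, 20 min RT) after 40 hr, 37 °C compound exposure of 1500 MRC5 cells/well. Data normalized to DMSO (basal) and 100 uM tamoxifen (100% inhibition); AC50 from standard Hill equation.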

[4] = Cell Viability - SK-N-SH (AID 435); conditions: SK-N-SH neuroblastoma cell viability qHTS;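 note: compound exposure lasted 40 h at 37 °C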
Method in brief: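 Luminescent ATP signal served as the viability read-out after 40 hours of compound treatment of human neuroblastoma SK-N-SH cells. Concentration-response data, scaled between DMSO and 100 uM tamoxifen, gave AC50 values by standard Hill modeling.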

[5] = Cell Viability - Hek293 (AID 427;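 active = compounds whose dose-response curve shows a full or clear partial loss of cell viability, called from curve shape rather than a numeric limit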;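 note: cells exposed to compound for 40 hours at 37 °C before reading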); conditions: qHTS
Method in brief: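 Luminescent ATP content (CellTiter-Glo, 20 min at room temperature) was measured after a 40 hr, 37 °C compound exposure of HEK293 cells. AC50 values came from Hill-equation fits of qHTS concentration-response data normalized to DMSO and 100 uM tamoxifen.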

[6] = Cell Viability - HepG2 (AID 433); conditions: qHTS;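 note: potency for ATP loss meaning cytotoxicity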
Method in brief: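 Read-out is luciferase-based quantitation of cellular ATP as a measure of viable HepG2 cells after 40 h treatment at 37 °C. Signal decrease is scaled between DMSO-only and 100 uM tamoxifen controls, with AC50 fitted by the Hill equation.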

Measured: Potency
Potency is the fitted concentration of half-maximal effect.

CC(C)(C)CC(C)(C)c1ccc(OCCO)cc1
inactive: [1] > 92 µM | [2] > 92 µM | [3] > 92 µM | [4] > 92 µM

CC[C@H]1OC(=O)[C@H](C)[C@@H](O[C@H]2C[C@@](C)(OC)[C@@H](O)[C@H](C)O2)[C@H](C)[C@@H](O[C@@H]2O[C@H](C)C[C@H](N(C)C)[C@H]2O)[C@](C)(O)C[C@@H](C)CN(C)[C@H](C)[C@@H](O)[C@]1(C)O
inactive: [1] > 92 µM | [5] > 92 µM | [6] > 92 µM | [3] > 92 µM

ClC(Cl)Cl
inactive: [1] > 92 µM | [2] > 92 µM | [5] > 92 µM | [6] > 92 µM | [3] > 92 µM | [4] > 92 µM

CC/C=C\C/C=C\C/C=C\CCCCCCCC(=O)O
inactive: [1] > 92 µM | [5] > 92 µM | [6] > 92 µM | [3] > 92 µM | [4] > 92 µM

Nc1ncnc2c1ncn2[C@H]1CC[C@@H](CO)O1
inactive: [1] > 92 µM | [2] > 92 µM | [5] > 92 µM | [6] > 92 µM | [3] > 92 µM | [4] > 92 µM
